# Screens: PubChem, National Center for Advancing Translational Sciences (NCATS)
# An excerpt weighted towards active compounds, which were near 5.8% of everything screened.
# RORgamma inh: qHTS for inhibitors of ROR gamma transcriptional activity | 5.4% of 310,000 active | Nuclear receptor ROR-gamma (Mus musculus), P51450 | Drosophila S2 Gal4-RORgamma UAS-luciferase reporter, 20 h | Potency, µM (highest dose often 53.6 µM), for inactives: top-dose activity change, negative = inhibition, usual class: inhibitors; also: potency is read from the fitted curve at half-maximal effect; % is scaled to controls: 0 for no effect and ±100 for the full control effect; nearly all actives have a fitted effect of over 60% in size
#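 Compounds are pin-transferred onto Drosophila Schneider cells expressing a copper-inducible Gal4–ROR gamma transactivation domain fusion. After 1 hr, copper sulfate is added to 700 uM final; luciferase is read 20 hr later.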
# TRPV1 PAM: HTS Assay for Compounds that Act as Potentiators of the Vanilloid Receptor 1; AID 540277, 2011; potentiation, % at 8.33 µM; Transient receptor potential cation channel subfamily V member 1 (Homo sapiens), Q8NER1; TRPV1-expressing cells, Fluo-8 calcium influx, capsaicin EC20 potentiation; 0.02% of 320,000 active; in the data active = potentiation above about 80%; inconclusive = between about 30% and that limit; also: 0% is about no effect
# Target sequence (Q8NER1 whole entry, looked up): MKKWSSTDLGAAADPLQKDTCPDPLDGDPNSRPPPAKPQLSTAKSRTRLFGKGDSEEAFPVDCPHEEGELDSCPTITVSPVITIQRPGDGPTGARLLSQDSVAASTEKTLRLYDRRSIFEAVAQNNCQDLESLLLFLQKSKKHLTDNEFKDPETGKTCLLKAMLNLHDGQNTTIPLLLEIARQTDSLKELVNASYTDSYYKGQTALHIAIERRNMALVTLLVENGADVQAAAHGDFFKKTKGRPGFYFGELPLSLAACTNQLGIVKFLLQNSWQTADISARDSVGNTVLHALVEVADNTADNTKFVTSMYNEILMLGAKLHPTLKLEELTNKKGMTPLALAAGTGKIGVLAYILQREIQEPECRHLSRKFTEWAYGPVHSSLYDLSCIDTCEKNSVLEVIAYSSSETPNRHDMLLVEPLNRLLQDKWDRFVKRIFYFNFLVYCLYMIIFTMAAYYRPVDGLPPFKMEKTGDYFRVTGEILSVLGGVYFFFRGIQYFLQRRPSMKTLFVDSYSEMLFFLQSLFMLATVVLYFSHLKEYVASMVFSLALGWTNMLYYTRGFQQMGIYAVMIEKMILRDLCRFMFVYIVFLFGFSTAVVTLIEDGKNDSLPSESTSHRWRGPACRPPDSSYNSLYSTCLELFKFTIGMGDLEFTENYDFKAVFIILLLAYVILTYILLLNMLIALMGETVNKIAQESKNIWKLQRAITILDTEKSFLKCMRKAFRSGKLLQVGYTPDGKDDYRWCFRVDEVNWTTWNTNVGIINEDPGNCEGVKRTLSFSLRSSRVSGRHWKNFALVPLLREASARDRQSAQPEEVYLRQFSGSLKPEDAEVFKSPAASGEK
#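 TRPV1-expressing cells were cultured overnight at 35.5C and loaded with Fluo-8 calcium dye for 40 to 90 min at room temperature. After a 10 s baseline, compound was added and calcium influx was read kinetically for 3 min (ex 480/em 520 nm).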
# Gal4-VP16 FLuc: VP16 counterscreen qHTS for inhibitors of ROR gamma transcriptional activity. Drosophila S2 Gal4-VP16 UAS-luciferase, luminescence, 20 h. Potency, µM (top dose mostly 53.6 µM), for the others: at the top dose activity, negative = inhibition, actives largely listed as inhibitors. 3.5% of 310,000 active. AID 2546, 2010;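 also: Gal4-VP16 expression switched on by copper sulfate through the metallothionein promoter; potency is read from the fitted curve at half-maximal effect; % is scaled to controls: 0 for no effect and ±100 for the full control effect; nearly all actives have a fitted effect of over 50% in size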
# uPA generation: qHTS for Inhibitors of Cell Surface uPA Generation | 0.31% of 330,000 active | cell surface uPA generation assay, qHTS | AID 540303, 2011 | Potency, µM (series often up to 38.3 µM), for inactives: at the top dose activity change, negative = inhibition, actives largely listed as inhibitors; active = well fitted inhibition curve with a large enough effect; inconclusive = small, poorly fitted or top-dose-only effect; inactive = no such curve, though single readings can be large or run the other way; tested in mouse RAW 264.7 cells; also: potency is read from the fitted curve at half-maximal effect; % is scaled to controls: 0 for no effect and ±100 for the full control effect; nearly all actives have a fitted effect of over 55% in size
# TRPV1 agonist: HTS Assay for Compounds that Act as Agonists of the Vanilloid Receptor 1; Transient receptor potential cation channel subfamily V member 1 (Homo sapiens), Q8NER1; TRPV1-expressing cells, Fluo-8 calcium influx, agonist mode; activation, % at 8.33 µM; 0.19% of 320,000 active; in the data active = activation above about 80%; inconclusive = between about 30% and that limit; also: 0% is about no effect
#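 Cells expressing TRPV1 were dye-loaded with Fluo-8 and read kinetically: 10 s baseline, 3 min after compound (agonist portion), then 2 min after EC20 capsaicin (allosteric enhancer portion). Calcium-bound dye fluorescence at 480/520 nm.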
# * marks the source's active call; other numbers are inactive results; ? = inconclusive; / = not tested or not shown; [ ] = another dose, or the depositor's remark. Unless noted, calls follow the shape of the dose curve; as a rule, active = well fitted curve in the direction sought with a large enough effect; inconclusive = small, poorly fitted or top-dose-only effect, or another doubt; inactive = no such curve, though single readings can be large; an effect the other way counts as inactive or inconclusive.
SMILES,RORgamma inh,TRPV1 PAM,Gal4-VP16 FLuc,uPA generation,TRPV1 agonist
CC(=O)c1ccc(NC(=O)c2ccc(C)c(S(=O)(=O)N3CCOCC3)c2)cc1,2%,-13,7%,1%,?
CCOc1ccc(-n2nc3cc(C)c(N)cc3n2)cc1,10µM*,26,-27%,?,-5
CS(=O)(=O)c1ccc(C(=O)NCCN2C(=O)S/C(=C\c3cccnc3)C2=O)cc1[N+](=O)[O-],5.6µM*,-11,?,?,0
Cc1noc(/C=C/c2ccco2)c1S(=O)(=O)N1CCC(C(=O)N2c3ccccc3CC2C)CC1 (configuration not stated),23%,-2,3%,1%,0
NC(=O)C1CC(=O)N(c2ccc(OCc3ccccc3Cl)cc2)C1 (configuration not stated),-1%,-4,-5%,-5%,1
CCOC(=O)c1[nH]c2ccc(OC)cc2c1NC(=S)N1CCN(c2cccc(C)c2C)CC1,4.5µM*,10,?,-18%,-2
Cc1onc(-c2ccccc2Cl)c1C(=O)N1CCCC1,-9%,11,0%,0%,3
Cc1ccc(S(=O)(=O)c2cc3c(=O)n4ccccc4nc3n(Cc3ccco3)c2=N)cc1C,?,6,18µM*,-2%,0
CC(=O)CSc1cc(-c2ccccc2)nc2ncnn12,2.5µM*,0,16µM*,-5%,2
CCOC(=O)c1ccc(-c2ccc(/C=C(\C#N)C(=O)NCc3cccs3)o2)cc1,?,11,3.2µM*,-4%,-2
C=CCc1c(C)nc(C)nc1N/N=C/c1ccccc1O,?,-6,5µM*,-7%,-1
O=[N+]([O-])c1ccccc1/C=C/C=N/n1c(-c2ccc(Cl)cc2)n[nH]c1=S,8.9µM*,-18,-17%,2%,8
Cc1cc(C(F)(F)F)nn1CC(=O)NNC(=S)Nc1ccc(F)cc1,22%,-8,10%,1%,1
Cc1cs/c(=N\N=C2CCCCC2)n1Cc1ccco1,?,11,6%,8%,3
COC(=O)CNc1nc(C2CC2)nc2c1nnn2Cc1ccccc1Cl,-24%,6,-28%,/,1
Cc1cc(C)n(C(=O)CCCn2cc([N+](=O)[O-])cn2)n1,-1%,4,-9%,4%,-9
O=[N+]([O-])c1ccc(O)c(/C=N/Nc2nn[nH]n2)c1,?,-10,1%,2%,1
Cc1ccc(C)c(NC(=S)NCCSc2ccc(Cl)cc2)c1,2.5µM*,-7,5µM*,-5%,24
COc1cc(CC(=O)OCn2nnc3ccccc3c2=O)cc(OC)c1OC,3%,3,0%,-1%,-1
Cc1cc(NC(=O)c2cccc(Cl)c2)n[nH]1,/,?,/,-29%,0
CCc1nnc(N/N=C/c2cc(C)c(C)cc2C)n1N,16µM*,2,?,-8%,1
O=C(OCc1nc2scc(-c3ccccc3)c2c(=O)[nH]1)c1cc(Cl)ccc1[N+](=O)[O-],11µM*,-1,?,2%,0
COc1cc2c(cc1OC)C(c1cc(Br)ccc1F)N(C(=O)CCl)CC2 (configuration not stated),7.9µM*,10,?,?,6
S=C(NCc1ccccc1)NNc1nc2ccccc2[nH]1,4.5µM*,-3,-9%,5%,3
CN1/C(=C\C=N\O)C(C)(C)c2ccccc21,-19%,-2,-19%,-1%,-1
SMILES,RORgamma inh,TRPV1 PAM,Gal4-VP16 FLuc,uPA generation,TRPV1 agonist
CCOC(=O)C(C(=O)OCC)C(C(=O)OCC)N1CCOCC1 (configuration not stated),0%,23,5.6µM*,4%,-6
CCc1nc2ccccc2n1Cc1ccc(OC)c(OC)c1,-26%,-9,-10%,-12%,19
Cc1cc(C)nc(/N=C(\N)Nc2cccc(OCc3ccccc3)c2)n1,-37%,-5,-21%,7.1µM*,18
CN1CCN(C(=S)c2cn(Cc3ccccc3F)c3ccccc23)CC1,11µM*,18,6%,-1%,25
COC(=O)c1ccc(C)c(NC(=O)c2c(-c3ccccc3)noc2C)c1,12%,2,-5%,-7%,1
CCOC(=O)c1[nH]c2ccc(OC)cc2c1NC(=S)N1CCN(c2ccc(F)cc2)CC1,-13%,-12,-9%,-1%,-1
O=C(O)c1cccc(NC(=S)NC(=O)c2ccncc2)c1,-11%,-2,-4%,3%,0
CCCc1c(C(=O)N/N=C/c2cccs2)nnn1-c1nonc1N,?,-13,6.3µM*,-8%,29
CN(CC(=O)Nc1ccc(F)cc1)C(=O)COC(=O)/C=C/c1ccccc1[N+](=O)[O-],/,-5,/,-12%,10
Cc1nn(-c2ccccn2)c2c1C(c1c(F)cccc1Cl)C1=C(N2)c2ccccc2C1=O (configuration not stated),1.6µM*,1,7.9µM*,/,17
O=C(CNC(=O)c1ccccc1Cl)N/N=C/c1ccc([N+](=O)[O-])s1,18µM*,1,?,-18%,-5
COc1ccc(/C(C)=N/OC/C(O)=C(\C#N)c2nc3ccccc3[nH]2)cc1OC,10µM*,0,-9%,-10%,-1
CC1CN(C(=O)CSc2nnc(CNC(=O)c3ccc(S(=O)(=O)N(C)C)cc3)o2)CC(C)O1 (configuration not stated),-7%,1,-3%,4%,-3
CCn1ncc(Br)c1C(=O)Nc1ccc(F)c([N+](=O)[O-])c1,-17%,-10,18%,-21%,12
N#CC1=C(N)Oc2c(oc(CO)cc2=O)C1c1ccccc1[N+](=O)[O-] (configuration not stated),-25%,-3,-11%,3%,-2
CC(C)CC(=O)NC(=S)Nc1ccc(CN2CCOCC2)cc1,4.5µM*,6,11%,5%,-5
Cc1sc(NC(=S)NC(=O)c2ccccc2)c(C#N)c1C,/,/,/,-2%,/
COc1ccc(NC(=O)COc2ccccc2Cc2ccccc2)cc1S(N)(=O)=O,?,4,?,-12%,6
O=C1N/C(=N\N=C\c2cccs2)SC1Cc1cccc(Cl)c1Cl (configuration not stated),0.32µM*,-2,0.22µM*,-14%,17
Cc1ccc(C#N)c(SCc2nnc(-c3ccc(Cl)cc3)o2)n1,3.5µM*,-5,?,?,5
Cc1noc(C)c1-c1nc(N(C)C)c2ccccc2n1,-27%,/,2%,/,/
COc1cc2c(cc1OC)C(=S)NC1(CCCC1)C2,2µM*,5,14µM*,-9%,3
C/C(=N\Nc1nc2ccccc2s1)c1ccc(Br)s1,7.1µM*,-8,?,-11%,23
CC(C)Cc1ccc(C(C)C(=O)OCC(=O)c2c[nH]c3ccccc23)cc1 (configuration not stated),?,-10,18µM*,-1%,27
CC(C)CC(=O)NC(=S)Nc1ccccc1C(F)(F)F,5.6µM*,-13,?,7%,7
N#Cc1cccc2c1-c1ccccc1/C2=N/NC(N)=S,4µM*,0,5µM*,-9%,-3
Cc1cccc(N/C=C/C(=O)c2cccs2)c1C,10µM*,-11,?,-8%,?
